Measurements as given in PubChem BioAssay (NCATS).
Several values for one entry are separate records, joined by “and”; a condition that tells them apart may be missing. Identical values can stand only once. Results filed as inconclusive are left out. Activity calls are given as the source filed them. Calls follow the shape of the dose curve; as a rule, active = well fitted inhibition curve with a large enough effect; inconclusive = small, poorly fitted or top-dose-only effect; inactive = flat fitted curve, though single readings scatter.

How the values were obtained:
[1] = test system: HB3; test: qHTS profiling for inhibitors of Plasmodium falciparum proliferation (AID 504749); conditions: P. falciparum in erythrocytes, SYBR Green DNA, 72 h; series mostly up to 28.7 µM
Method in brief: (§1)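 Quantitative HTS: compounds pinned into medium, infected erythrocytes added (0.3% parasitemia, 2.5% hematocrit), 72 h culture at 37 C under 5% CO2. Saponin/Triton lysis with SYBR Green I, overnight RT, then fluorescence read.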

[2] = test system: ICS; test: as above; conditions: P. falciparum in erythrocytes, SYBR Green DNA, 72 h; series mostly up to 28.7 µM
Method in brief: as §1

[3] = test system: JCK; test: as above; conditions: P. falciparum in erythrocytes, SYBR Green DNA, 72 h; series mostly up to 28.7 µM
Method in brief: as §1

[4] = test system: N140; test: as above; conditions: P. falciparum in erythrocytes, SYBR Green DNA, 72 h; series mostly up to 28.7 µM
Method in brief: as §1

[5] = test system: P93_24; test: as above; conditions: P. falciparum in erythrocytes, SYBR Green DNA, 72 h; series mostly up to 28.7 µM
Method in brief: as §1

[6] = test system: P94_40; test: as above; conditions: P. falciparum in erythrocytes, SYBR Green DNA, 72 h; series mostly up to 28.7 µM
Method in brief: as §1

[7] = test system: PAD; test: as above; conditions: P. falciparum in erythrocytes, SYBR Green DNA, 72 h; series mostly up to 28.7 µM
Method in brief: as §1

[8] = test system: PC15; test: as above; conditions: P. falciparum in erythrocytes, SYBR Green DNA, 72 h; series mostly up to 28.7 µM
Method in brief: as §1

[9] = test system: PC26; test: as above; conditions: P. falciparum in erythrocytes, SYBR Green DNA, 72 h; series mostly up to 28.7 µM
Method in brief: as §1

[10] = test system: PC49; test: as above; conditions: P. falciparum in erythrocytes, SYBR Green DNA, 72 h; series mostly up to 28.7 µM
Method in brief: as §1

[11] = test system: SC27B; test: as above; conditions: P. falciparum in erythrocytes, SYBR Green DNA, 72 h; series mostly up to 28.7 µM
Method in brief: as §1

[12] = test system: TAB109; test: as above; conditions: P. falciparum in erythrocytes, SYBR Green DNA, 72 h; series mostly up to 28.7 µM
Method in brief: as §1

[13] = test system: TAB113; test: as above; conditions: P. falciparum in erythrocytes, SYBR Green DNA, 72 h; series mostly up to 28.7 µM
Method in brief: as §1

[14] = test system: TAB165; test: as above; conditions: P. falciparum in erythrocytes, SYBR Green DNA, 72 h; series mostly up to 28.7 µM
Method in brief: as §1

[15] = test system: W2; test: as above; conditions: P. falciparum in erythrocytes, SYBR Green DNA, 72 h; series mostly up to 28.7 µM
Method in brief: as §1

[16] = test system: CRL-7250; test: Cytotoxic Profiling of Annotated Libraries Using Quantitative High-Throughput Screening (AID 1296008); conditions: Five cell lines viability, CellTiter-Glo ATP luminescence, 48-72 h; max response: stronger effect = lower value; as to max response: % is scaled to controls: 0 for no effect and ±100 for the full control effect
Method in brief: (§2)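 Compounds were pin-transferred onto cells and incubated 48 or 72 hr at 37 degree Celsius, 95% humidity. CellTiter-Glo was added, plates sat 10 min at room temperature, then ATP-coupled luminescence was imaged as the viability read-out.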

[17] = test system: HEK293; test: as above; conditions: Five cell lines viability, CellTiter-Glo ATP luminescence, 48-72 h; max response: stronger effect = lower value
Method in brief: as §2

[18] = test system: HaCat; test: as above; conditions: Five cell lines viability, CellTiter-Glo ATP luminescence, 48-72 h; max response: stronger effect = lower value
Method in brief: as §2

[19] = test system: NIH3T3; test: as above; conditions: Five cell lines viability, CellTiter-Glo ATP luminescence, 48-72 h; max response: stronger effect = lower value
Method in brief: as §2

[20] = test system: KB-3-1; test: as above; conditions: Five cell lines viability, CellTiter-Glo ATP luminescence, 48-72 h; max response: stronger effect = lower value
Method in brief: as §2
Also: nearly all actives have a fitted effect of over 60% in size.
Potency is read from the fitted curve at half-maximal effect.

Nc1nnc(-c2cccc(Cl)c2Cl)c(N)n1
inactive: Potency [1] | Potency [2] | Potency [3] | Potency [4] | Potency [5] | Potency [6] | Potency [7] | Potency [8] | Potency [9] | Potency [10] | Potency [11] | Potency [12] | Potency [13] | Potency [14] | Potency [15] | max response [16] -7.91% and -8.11% | max response [17] -5.08% and 0.349% | outcome [18] | outcome [19]

Cc1cn([C@H]2C[C@H](N=[N+]=[N-])[C@@H](CO)O2)c(=O)[nH]c1=O
inactive: Potency [1] | Potency [2] | Potency [3] | Potency [4] | Potency [5] | Potency [6] | Potency [7] | Potency [8] | Potency [9] | Potency [10] | Potency [11] | Potency [12] | Potency [13] | Potency [14] | Potency [15]

CCOC(=O)c1ncn2c1CN(C)C(=O)c1cc(F)ccc1-2
inactive: Potency [1] | Potency [2] | Potency [3] | Potency [4] | Potency [5] | Potency [6] | Potency [7] | Potency [8] | Potency [9] | Potency [10] | Potency [11] | Potency [12] | Potency [13] | Potency [14] | Potency [15]

COc1cc2nc(N3CCN(C(=O)C4COc5ccccc5O4)CC3)nc(N)c2cc1OC (stereo not given)
inactive: max response [18] -6.13% | outcome [18] | max response [19] -16.5% | outcome [19]

CC#C[C@]1(O)CC[C@H]2[C@@H]3CCC4=CC(=O)CCC4=C3[C@@H](c3ccc(N(C)C)cc3)C[C@@]21C
active: Potency [1] 12.6 µM | Potency [2] 4.47 µM | Potency [4] 8.91 µM | Potency [5] 11.2 µM | Potency [7] 10 µM | Potency [8] 12.6 µM | Potency [9] 13.5 µM | Potency [11] 7.94 µM | Potency [12] 11.2 µM | Potency [13] 8.91 µM | Potency [14] 6.31 µM | Potency [15] 6.75 µM | Potency [17] 9.35 µM
inactive: max response [16] -15.2% | max response [18] -29.4% and -8.42% | max response [19] -20.2% and -3.41%

OCCN1CCN(CCCN2c3ccccc3Sc3ccc(C(F)(F)F)cc32)CC1
active: Potency [1] 11.2 µM | Potency [2] 1.58 µM | Potency [4] 7.08 µM | Potency [5] 6.31 µM | Potency [6] 11.2 µM | Potency [7] 7.94 µM | Potency [8] 11.2 µM | Potency [9] 6.75 µM | Potency [11] 8.91 µM | Potency [12] 7.08 µM | Potency [13] 8.91 µM | Potency [14] 12.6 µM | Potency [15] 1.51 µM | Potency [20] 20.6 µM | Potency [19] 13.2 µM
inactive: max response [16] 1.65% | max response [18] -28.3% and -6.1%

CC(COc1ccccc1)N(CCCl)Cc1ccccc1 (stereo not given)
inactive: Potency [1] | Potency [3] | Potency [7] | Potency [8] | Potency [10]
active: Potency [2] 11.2 µM | Potency [15] 6.01 µM

CN(C)C(=O)C(CCN1CCC(O)(c2ccc(Cl)cc2)CC1)(c1ccccc1)c1ccccc1
inactive: max response [16] -63.2%
active: Potency [17] 13.2 µM and 10.6 µM | Potency [20] 20.9 µM

O=c1[nH]cc(F)c(=O)[nH]1
inactive: Potency [3] | Potency [10]
active: Potency [17] 11.8 µM | Potency [19] 3.76 µM and 2.96 µM

CC(C)C(=O)Nc1ccc([N+](=O)[O-])c(C(F)(F)F)c1
inactive: Potency [1] | Potency [2] | Potency [3] | Potency [4] | Potency [5] | Potency [6] | Potency [7] | Potency [8] | Potency [9] | Potency [10] | Potency [11] | Potency [12] | Potency [13] | Potency [14] | Potency [15] | max response [16] -19.8% | outcome [18] | max response [19] -15.1% | outcome [19]

CC(C)NCC(O)c1ccc(O)c(O)c1 (stereo not given)
inactive: Potency [1] | Potency [2] | Potency [3] | Potency [4] | Potency [5] | Potency [6] | Potency [7] | Potency [8] | Potency [10] | Potency [11] | Potency [12] | Potency [13] | Potency [14] | Potency [15] | max response [16] 0.851% | max response [18] 3.14% and -18% | max response [20] 0.229% | max response [19] -0.342% and -6.04%

COc1ccccc1N1CCN(CC(O)COc2cccc3ccccc23)CC1 (stereo not given)
inactive: Potency [1] | Potency [3] | Potency [4] | Potency [5] | Potency [6] | Potency [7] | Potency [8] | Potency [9] | Potency [10] | Potency [11] | Potency [12] | max response [16] 4.67% | max response [18] 3.01% | max response [19] 0.0963%

Cn1c(=O)c2[nH]cnc2n(C)c1=O
inactive: Potency [1] | Potency [2] | Potency [3] | Potency [4] | Potency [5] | Potency [6] | Potency [8] | Potency [9] | Potency [10] | Potency [11] | Potency [12] | Potency [13] | Potency [14] | Potency [15]

CCC1(c2ccccc2)C(=O)NCNC1=O
inactive: Potency [1] | Potency [3] | Potency [4] | Potency [5] | Potency [6] | Potency [7] | Potency [8] | Potency [9] | Potency [10] | Potency [11] | Potency [12] | Potency [13] | Potency [14] | Potency [15]

Clc1ccc2c(c1)C(N1CCNCC1)=Nc1ccccc1O2
active: Potency [15] 5.36 µM | Potency [17] 20.6 µM
inactive: Potency [3] | Potency [9] | Potency [10] | max response [16] -6.06% and -6.64% and -8.49% | outcome [18] | max response [19] 4.64% and 1.82% and -2.71%

COc1ccccc1OCC(O)CN1CCN(CC(=O)Nc2c(C)cccc2C)CC1 (stereo not given)
inactive: Potency [1] | Potency [2] | Potency [3] | Potency [4] | Potency [5] | Potency [6] | Potency [7] | Potency [8] | Potency [9] | Potency [10] | Potency [11] | Potency [12] | Potency [13] | Potency [14] | Potency [15] | max response [17] 1.75% | outcome [17] | max response [18] -0.555% | outcome [18] | max response [20] 4.47% and -3.97% | max response [19] -5.09% | outcome [19]

Clc1ccccc1C(c1ccccc1)(c1ccccc1)n1ccnc1
active: Potency [1] 0.501 µM | Potency [2] 0.126 µM | Potency [3] 708 nM | Potency [4] 0.224 µM | Potency [5] 0.126 µM | Potency [6] 0.631 µM | Potency [7] 0.355 µM | Potency [8] 1 µM | Potency [9] 0.572 µM | Potency [10] 1 µM | Potency [11] 0.398 µM | Potency [12] 0.794 µM | Potency [13] 0.631 µM | Potency [14] 0.1 µM | Potency [15] 0.405 µM | Potency [17] 20.9 µM
inactive: max response [16] -11.6% and -17.2% | max response [18] -12.4% and -20.3%

CN1CCN2c3ccccc3Cc3ccccc3C2C1 (stereo not given)
inactive: Potency [1] | Potency [2] | Potency [3] | Potency [4] | Potency [5] | Potency [6] | Potency [7] | Potency [8] | Potency [9] | Potency [10] | Potency [11] | Potency [12] | Potency [13] | Potency [14]

CN1CCC(=C2c3ccccc3CC(=O)c3sccc32)CC1
inactive: Potency [1] | Potency [8] | Potency [10] | max response [16] 4.7% and -3.04% | max response [18] 0.22% | outcome [18] | max response [19] -5.39% | outcome [19]
active: Potency [15] 1.2 µM
